Growth inhibition data for 6 molecules are collected here from PubChem BioAssay (NCI).

Experiment [1] can be described thus: NCI Yeast Anticancer Drug Screen. Data for the rad50 strain (AID 155).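 Note: 0% = growth of vehicle-only cultures of the same strain.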 The settings on record: S. cerevisiae rad50 strain growth inhibition, active compounds read high. In a few lines: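 DNA repair mutant yeast, compound exposure, growth read-out; inhibition is taken relative to vehicle.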
A short description of experiment [2]: NCI Yeast Anticancer Drug Screen. Data for the mec2-1 strain (AID 157). The settings on record: S. cerevisiae mec2-1 strain, active compounds read high. In a few lines:
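Strain: mec2-1 (DNA repair/cell cycle alteration). Compound exposure, then growth measured; inhibition expressed relative to vehicle.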

The nature of experiment [3]: NCI Yeast Anticancer Drug Screen. Data for the sgs1 mgt1 strain (AID 161).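 Note: 0% = growth of cultures given vehicle only.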 The settings on record: S. cerevisiae sgs1 mgt1 strain, active compounds read high. The method, boiled down: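 Inhibition of yeast growth, normalised to vehicle-treated controls, is reported for a strain bearing genetic alterations in DNA damage repair.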
Experiment [4] can be described thus: NCI Yeast Anticancer Drug Screen. Data for the cln2 rad14 strain (AID 165).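 Note: 0% = growth equal to vehicle treated cultures.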 The settings on record: S. cerevisiae cln2 rad14 strain, active compounds read high. The method, boiled down:
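Compounds are applied to the cln2 rad14 yeast strain, and growth is then compared with that of vehicle-treated cultures to give inhibition.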

Experiment [5] is described as follows: NCI Yeast Anticancer Drug Screen. Data for the bub3 strain (AID 167). The settings on record: S. cerevisiae bub3 mutant strain, active compounds read high. The method, boiled down:
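In this screen, a yeast mutant lacking normal mitotic checkpoint function is challenged with compound. Relative growth versus vehicle gives the inhibition value.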

Experiment [6] is described as follows: NCI Yeast Anticancer Drug Screen. Data for the mlh1 rad18 strain (AID 175). The settings on record: S. cerevisiae mlh1 rad18 strain growth inhibition, active compounds read high. The method, boiled down:
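Read-out is yeast growth inhibition, calculated against vehicle-only controls. The compound was applied to a strain engineered with DNA damage repair alterations.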

Setting [7] is: at 5.0 µM (retest, dose inferred, filed as 0.5).
Where [8] appears, read: at 50.0 µM (retest, dose inferred, filed as 5.0).

Compounds without any hit were thinned out: in the full panel of roughly 79,000, 15% have a hit. A number with no mark means an inactive call. Activity calls are given as the source filed them. Cut-off read from the data, not from the text of the source: active = growth inhibition above about 70%; inactive = the rest.

For `O=C1CSC(c2ccc(Cl)cc2)N1c1ccc(-c2ccc(-n3c(-c4ccccc4)nc4ccccc4c3=O)cc2)cc1` (stereo not drawn), the growth inhibition in experiment [1] (setting [7]) is -6%; in experiment [1] (setting [8]), 84% (active); in experiment [1] (at 50.0 µM) it was 69.4%; in experiment [2] (setting [7]), 2%; in experiment [2] (setting [8]), 63%; in experiment [2] (at 50.0 µM), 47.2%. The growth inhibition in experiment [3] (setting [7]) was 9%; in experiment [3] (setting [8]), 65%; in experiment [3] (at 50.0 µM), 84.2% (active); in experiment [4] (setting [7]) it was -11%; in experiment [4] (setting [8]), 50%; in experiment [4] (at 50.0 µM) it was 26.9%. The growth inhibition in experiment [5] (setting [7]) was -4%; in experiment [5] (setting [8]), 95% (active); in experiment [5] (at 50.0 µM) it was 84.8% (active); in experiment [6] (setting [7]), -10%; in experiment [6] (setting [8]), 94% (active); in experiment [6] (at 50.0 µM), 87.5% (active).

On to `CC[C@@]1(O)C[C@H](OC2CC(N(C)C)C(OC3CC(O)C(OC4CCC(=O)C(C)O4)C(C)O3)C(C)O2)c2c(cc3c(c2O)C(=O)c2c(O)cccc2C3=O)[C@H]1C(=O)OC` (stereo partly drawn), for which the growth inhibition in experiment [1] (setting [7]) was 95% (active); in experiment [1] (setting [8]), 97% (active); in experiment [1] (at 50.0 µM) it was 91.2% (active); in experiment [2] (setting [7]), 98% (active); in experiment [2] (setting [8]), 99% (active); in experiment [2] (at 50.0 µM), 92.8% (active). For the same molecule, the growth inhibition in experiment [3] (setting [7]) was 92% (active); in experiment [3] (setting [8]), 97% (active); in experiment [3] (at 50.0 µM) it was 91.9% (active); in experiment [4] (setting [7]), 92% (active); in experiment [4] (setting [8]), 98% (active); in experiment [4] (at 50.0 µM), 89.2% (active). Besides, the growth inhibition was 95% (active) in experiment [5] (setting [7]); 98% (active) in experiment [5] (setting [8]); 91.8% (active) in experiment [5] (at 50.0 µM); 97% (active) in experiment [6] (setting [7]); 98% (active) in experiment [6] (setting [8]); 92% (active) in experiment [6] (at 50.0 µM).

Regarding `CCCCCCCCc1cc[n+](C2=C([O-])c3ccccc3C(=O)C2=O)cc1`, the growth inhibition in experiment [1] (setting [7]) is 99% (active); in experiment [1] (setting [8]) it was 97% (active); in experiment [1] (at 50.0 µM), 98.8% (active); in experiment [2] (setting [7]) it was 100% (active); in experiment [2] (setting [8]), 93% (active); in experiment [2] (at 50.0 µM), 98.2% (active). The growth inhibition is 100% (active) in experiment [3] (setting [7]); 98% (active) in experiment [3] (setting [8]); 99% (active) in experiment [3] (at 50.0 µM); 99% (active) in experiment [4] (setting [7]); 95% (active) in experiment [4] (setting [8]); 98.5% (active) in experiment [4] (at 50.0 µM). Besides, the growth inhibition in experiment [5] (setting [7]) is 99% (active); in experiment [5] (setting [8]), 99% (active); in experiment [5] (at 50.0 µM) it was 98.8% (active); in experiment [6] (setting [7]) it was 100% (active); in experiment [6] (setting [8]), 99% (active); in experiment [6] (at 50.0 µM), 98.2% (active).

`Cc1ccc(NC(=O)COC(=O)c2cccc3c(=O)c4ccccc4[nH]c23)cc1`: the growth inhibition in experiment [1] (setting [7]) was 51%; in experiment [1] (setting [8]), 89% (active); in experiment [1] (at 50.0 µM), 74.8% (active); in experiment [2] (setting [7]), 27%; in experiment [2] (setting [8]), 80% (active); in experiment [2] (at 50.0 µM), 43.3%. The growth inhibition in experiment [3] (setting [7]) is 40%; in experiment [3] (setting [8]), 89% (active); in experiment [3] (at 50.0 µM), 29.6%; in experiment [4] (setting [7]), 21%; in experiment [4] (setting [8]) it was 69%; in experiment [4] (at 50.0 µM), 61.6%. Besides, the growth inhibition is 42% in experiment [5] (setting [7]); 81% (active) in experiment [5] (setting [8]); 72% (active) in experiment [5] (at 50.0 µM); 49% in experiment [6] (setting [7]); 94% (active) in experiment [6] (setting [8]); 49.5% in experiment [6] (at 50.0 µM).

With `CN1C(=O)[C@@H]2N(N(C)C1=O)[C@@]1(Br)C(=O)N(C)C(=O)[C@@]21Br`, the growth inhibition was 18% in experiment [1] (setting [7]); 78% (active) in experiment [1] (setting [8]); 92.5% (active) in experiment [1] (at 50.0 µM); 4% in experiment [2] (setting [7]); 57% in experiment [2] (setting [8]); 79% (active) in experiment [2] (at 50.0 µM). The growth inhibition was 18% in experiment [3] (setting [7]); 84% (active) in experiment [3] (setting [8]); 87.8% (active) in experiment [3] (at 50.0 µM); 4% in experiment [4] (setting [7]); 24% in experiment [4] (setting [8]); 67.8% in experiment [4] (at 50.0 µM). Further, the growth inhibition in experiment [5] (setting [7]) is 1%; in experiment [5] (setting [8]), 53%; in experiment [5] (at 50.0 µM), 94.5% (active); in experiment [6] (setting [7]), 14%; in experiment [6] (setting [8]), 91% (active); in experiment [6] (at 50.0 µM) it was 97.8% (active).

Take `O=C(CCl)Nc1cc(Cl)ccc1Cl`: the growth inhibition was 2% in experiment [1] (setting [7]); 23% in experiment [1] (setting [8]); 37.5% in experiment [1] (at 50.0 µM); -20% in experiment [2] (setting [7]); 26% in experiment [2] (setting [8]); 30.8% in experiment [2] (at 50.0 µM). In addition, the growth inhibition in experiment [3] (setting [7]) is 6%; in experiment [3] (setting [8]), 30%; in experiment [3] (at 50.0 µM) it was 43.4%; in experiment [4] (setting [7]), 5%; in experiment [4] (setting [8]), 20%; in experiment [4] (at 50.0 µM) it was 18.1%. The growth inhibition is 10% in experiment [5] (setting [7]); 83% (active) in experiment [5] (setting [8]); 84.6% (active) in experiment [5] (at 50.0 µM); 2% in experiment [6] (setting [7]); 18% in experiment [6] (setting [8]); 4.8% in experiment [6] (at 50.0 µM).
